According to the supplement of paper PMC3414501:
Counter-ions that a name gives are not always drawn.

Columns and labels:
[1] = test system: S. cerevisiae SK1 pCDA2-eGFP (USY613), sporulating; assay: CDA2-GFP sporulation assay sensitivity score (z-score vs DMSO controls); higher = stronger inhibition of sporulation, active = hit call of the paper;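 further: active if sensitivity score above 5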
[2] = test system: S. cerevisiae AD1-9 (efflux-pump deficient), vegetative growth in YPD; assay: growth sensitivity score (doubling time z-score vs DMSO controls); higher = slower growth, strongly negative scores also mark growth inhibition (complete suppression), active = hit call of the paper
Method in brief: (§1)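 Rich medium in microtiter plates was seeded with Saccharomyces cerevisiae strains BY4741 and AD1-9 at an OD600 of 0.065, and compounds were added as a 1:100 dilution of DMSO stock. A Tecan GENios reader recorded optical density every 15 min for 24 hours, with eight solvent-only wells in each experiment. Average doubling time was the time to reach a set generation point divided by generation number. The growth sensitivity score was the compound mean minus the solvent-only mean, divided by the solvent-only standard deviation.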

[3] = test system: S. cerevisiae BY4741 (wild-type), vegetative growth in YPD; assay: as above
Method in brief: as §1

| Structure (SMILES) | CDA2-GFP sporulation assay sensitivity score [1] | growth sensitivity score [2] | growth sensitivity score [3] |
| --- | --- | --- | --- |
| CN(CCOc1ccc(NS(C)(=O)=O)cc1)CCc1ccc(NS(C)(=O)=O)cc1 [Dofetilide] (stock concentration (mM, diluted 1:100): 10) | -0.99 (inactive) | -1.59 (inactive) | -2.19 |
| CCOC(=O)OC(C)OC1=C(C(=O)Nc2ccccn2)N(C)S(=O)(=O)c2ccccc21 (stereo not given) [Ampiroxicam] (stock concentration (mM, diluted 1:100): 10) | 3.3 (inactive) | -0.54 (inactive) | -0.19 (inactive) |
| COc1ccc(CC(C)NCC(O)c2ccc(O)c(NC=O)c2)cc1 (stereo not given) [Formoterol fumarate dihydrate] (stock concentration (mM, diluted 1:100): 7) | 0.41 (inactive) | -0.7 (inactive) | -0.1 (inactive) |
| N[C@@H](C(=O)N[C@@H]1C(=O)N2C(C(=O)O)=C(Cl)CS[C@H]12)c1ccccc1 [Cefaclor] (stock concentration (mM, diluted 1:100): 10) |  | -1.29 (inactive) | 0.84 (inactive) |
| CN(CCOc1ccc(CC2SC(=O)NC2=O)cc1)c1ccccn1 (stereo not given) [Rosiglitazone maleate] (stock concentration (mM, diluted 1:100): 7.6) | 1.38 (inactive) | 2.19 (active) | 1.82 (inactive) |
| C[C@H]1C[C@H]2[C@@H]3CCC4=CC(=O)C=C[C@]4(C)[C@@]3(Cl)[C@@H](O)C[C@]2(C)[C@@]1(O)C(=O)CO [Beclomethasone] (stock concentration (mM, diluted 1:100): 10) | 1.56 (inactive) | 2.68 (active) | 0.52 (inactive) |
| NC(N)=NC(=O)c1nc(Cl)c(N)nc1N (stock concentration (mM, diluted 1:100): 8.2) | 6.05 (active) | 4.88 (active) | 1.27 (inactive) |
| COc1ccccc1OCCNCC(O)COc1cccc2[nH]c3ccccc3c12 (stereo not given) [Carvedilol] (stock concentration (mM, diluted 1:100): 10) | -0.9 (inactive) | 50.7 (active) | 0.43 (inactive) |
| CCCCc1oc2ccccc2c1C(=O)c1cc(I)c(OCCN(CC)CC)c(I)c1 [Amiodarone hydrochloride] (stock concentration (mM, diluted 1:100): 9.5) | 7.12 (inactive) |  | 126 (active) |
| CNC(=C[N+](=O)[O-])NCCSCc1csc(CN(C)C)n1 [Nizatidine] (stock concentration (mM, diluted 1:100): 10) | -0.14 (inactive) | -0.22 (inactive) | -0.09 (inactive) |
| CCOC(=O)N1CCC(=C2c3ccc(Cl)cc3CCc3cccnc32)CC1 [Loratadine] (stock concentration (mM, diluted 1:100): 10) | 3.83 (inactive) |  | 335 (active) |
| CC[C@@]1(O)C(=O)OCc2c1cc1n(c2=O)Cc2cc3c(CN(C)C)c(O)ccc3nc2-1 [Topotecan hydrochloride] (stock concentration (mM, diluted 1:100): 9.2) |  | 4.71 (active) | -1.34 (inactive) |
| CN(C/C=C/C#CC(C)(C)C)Cc1cccc2ccccc12 [Terbinafine hydrochloride] (stock concentration (mM, diluted 1:100): 8.9) | -2.07 (inactive) | 30.1 (active) | 93.8 (active) |
| Nc1nnc(-c2cccc(Cl)c2Cl)c(N)n1 [Lamotrigine] (stock concentration (mM, diluted 1:100): 10.3) | 0.64 (inactive) |  | -1.57 (inactive) |
| CC(C(O)c1ccc(O)cc1)N1CCC(Cc2ccccc2)CC1 (stereo not given) [Ifenprodil] (stock concentration (mM, diluted 1:100): 9.2) | 16.1 (active) | 44.9 (active) | 3.06 (active) |
